The text below walks through data of PubChem BioAssay (NCI).

Test systems include SK-MEL-2 melanoma; EKVX NSCLC; SN12C renal; UO-31 renal; TK-10 renal; ACHN renal; A498 renal; CCRF-CEM leukemia; MOLT-4 leukemia; SR leukemia; RPMI-8226 leukemia; OVCAR-8 ovarian; OVCAR-5 ovarian; OVCAR-4 ovarian; SK-OV-3 ovarian; IGROV1 ovarian; HS 578T breast; NCI/ADR-RES ovarian; OVCAR-3 ovarian.
Common to all, as to experiment: NCI-60 one-dose screen, 48 h (100 = growth as untreated, 0 = no growth, -100 = all killed)
Conditions in all cases: 10 µM unless noted

The panel holds about 83,000 compounds, 20% with a hit somewhere; the sample as a whole holds those more often.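 Assay: single dose, 48 h. Readout: percent growth (0 = no net growth; negative = cell death). Active: <10.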 Values without a mark were called inactive. Calls of active or inactive are those of the source.

Turning to `CCC1S/C(=N\N=C(/C)c2ccco2)N(c2ccccc2)C1=O` (stereo not given), the growth is 112% in the test with SK-MEL-2 melanoma; 109% in the test on EKVX NSCLC; 141% with SN12C renal; 94.8% with UO-31 renal; 79.4% with TK-10 renal; 110% in the test on ACHN renal. For the same molecule, the growth is 160% in the test with A498 renal; -58.4% (active) with CCRF-CEM leukemia; 78.7% in the test on MOLT-4 leukemia; 92.4% in the test on SR leukemia; 60.4% in the test with RPMI-8226 leukemia; 106% with OVCAR-8 ovarian. Moreover, the growth in the test on OVCAR-5 ovarian is 105%; in the test on OVCAR-4 ovarian, 98.4%; in the test with SK-OV-3 ovarian it was 135%; in the test on IGROV1 ovarian, -17.1% (active); with HS 578T breast, 231%; with NCI/ADR-RES ovarian, 105%.
In the case of `c1cncc(-c2nc3ccccc3[nH]2)c1`, the growth in the test with SK-MEL-2 melanoma was 106%; in the test on EKVX NSCLC, 120%; in the test with SN12C renal, 89.8%; in the test with UO-31 renal it was 82.3%; with TK-10 renal it was 148%; in the test with ACHN renal, 91%. Besides, the growth with A498 renal is 84.4%; with CCRF-CEM leukemia, 110%; with MOLT-4 leukemia, 97.4%; with SR leukemia, 90.6%; with RPMI-8226 leukemia it was 75.3%; in the test with OVCAR-8 ovarian, 98.4%. Further, the growth was 86.5% with OVCAR-5 ovarian; 104% in the test with OVCAR-4 ovarian; 95.3% in the test on SK-OV-3 ovarian; 98.6% in the test with OVCAR-3 ovarian; 78.4% in the test with HS 578T breast; 96.1% in the test with NCI/ADR-RES ovarian.
Regarding `Cc1nssc1=S`, the growth in the test on SK-MEL-2 melanoma is 88.6%; in the test on EKVX NSCLC it was 96.5%; in the test with SN12C renal, 118%; in the test on UO-31 renal, 87.9%; with TK-10 renal, 96.4%; with ACHN renal, 109%. The growth is 147% with A498 renal; 92.2% in the test on CCRF-CEM leukemia; 99.8% with MOLT-4 leukemia; 97.6% in the test on SR leukemia; 97% with RPMI-8226 leukemia; 97.9% in the test on OVCAR-8 ovarian. The growth was 94.6% in the test with OVCAR-5 ovarian; 109% in the test with OVCAR-4 ovarian; 110% in the test with SK-OV-3 ovarian; -13.5% (active) with IGROV1 ovarian; 98.3% in the test on HS 578T breast; 96.6% with NCI/ADR-RES ovarian.
Regarding `Cc1cn([C@]2(CF)O[C@H](CO)C2C)c(=O)[nH]c1=O` (stereo not given in full), the growth is 98.3% with SK-MEL-2 melanoma; 106% in the test on EKVX NSCLC; 125% in the test with SN12C renal; 109% with UO-31 renal; 109% with TK-10 renal; 112% in the test with ACHN renal. Further, the growth is 115% in the test on A498 renal; 114% in the test with CCRF-CEM leukemia; 94% with MOLT-4 leukemia; 181% in the test on SR leukemia; 150% in the test with RPMI-8226 leukemia; 110% with OVCAR-8 ovarian. Moreover, the growth with OVCAR-5 ovarian was 94.5%; in the test on OVCAR-4 ovarian, 113%; in the test on SK-OV-3 ovarian, 122%; in the test on IGROV1 ovarian it was -29.1% (active); with HS 578T breast, 110%; with NCI/ADR-RES ovarian, 113%.
With `S=c1n(CNc2ccc(Cl)nn2)nc(-c2cc(Cl)cc(Cl)c2Cl)n1/N=C/c1ccc(Cl)cc1`, the growth in the test with SK-MEL-2 melanoma is 84.1%; with EKVX NSCLC it was 91.3%; in the test with SN12C renal, 103%; in the test with UO-31 renal, 80.8%; with TK-10 renal, 113%; in the test with ACHN renal, 107%. In addition, the growth in the test with A498 renal was 121%; in the test with CCRF-CEM leukemia it was -32.8% (active); with MOLT-4 leukemia, 60.5%; with SR leukemia, 32.5%; with RPMI-8226 leukemia, 61.2%; in the test with OVCAR-8 ovarian, 114%. For the same molecule, the growth with OVCAR-5 ovarian is 100%; in the test with OVCAR-4 ovarian, 87.5%; in the test on SK-OV-3 ovarian, 107%; with IGROV1 ovarian, 76.2%; with HS 578T breast it was 108%; in the test with NCI/ADR-RES ovarian it was 87.4%.
For the molecule `COc1ccc(C2=NN(C(=O)COc3ccc(Cl)cc3)C(O)(c3cc(F)c(Cl)cc3Cl)C2)cc1` (stereo not given), the growth is 99.2% in the test on SK-MEL-2 melanoma; 80.5% in the test with EKVX NSCLC; 119% with SN12C renal; 74.7% with UO-31 renal; 89.5% in the test with TK-10 renal; 104% with ACHN renal. For the same molecule, the growth was 95.3% in the test on A498 renal; 7.54% (active) with CCRF-CEM leukemia; 77.3% in the test with MOLT-4 leukemia; 17% in the test on SR leukemia; 80.9% with RPMI-8226 leukemia; 91% in the test with OVCAR-8 ovarian. Moreover, the growth is 96.6% in the test with OVCAR-5 ovarian; 98.8% with OVCAR-4 ovarian; 94.6% in the test on SK-OV-3 ovarian; 60.4% in the test on IGROV1 ovarian; 102% in the test on HS 578T breast; 99% with NCI/ADR-RES ovarian.
For `O=C(O)c1ccc2nc(-c3ccc(OCCCCCOc4ccc(-c5nc6ccc(C(=O)O)cc6[nH]5)cc4)cc3)[nH]c2c1`, the growth in the test with SK-MEL-2 melanoma is 101%; in the test with EKVX NSCLC, 113%; in the test on SN12C renal, 62.2%; with UO-31 renal, 90.5%; in the test with TK-10 renal it was -2.6% (active); with ACHN renal, 98.4%. Further, the growth in the test with A498 renal is 53.6%; in the test with CCRF-CEM leukemia it was 76.1%; in the test on MOLT-4 leukemia, 87.7%; in the test on SR leukemia, 120%; with RPMI-8226 leukemia, 123%; in the test on OVCAR-8 ovarian, 49%. In addition, the growth in the test on OVCAR-5 ovarian was 9.11% (active); in the test with OVCAR-4 ovarian, 82.6%; in the test with SK-OV-3 ovarian, 48.8%; in the test with IGROV1 ovarian, 109%; in the test with HS 578T breast, 82.7%; with NCI/ADR-RES ovarian it was 33.1%.
For the molecule `COc1ccc(/C(=C/c2cc(OC)c(OC)c(OC)c2)[N+](=O)[O-])cc1`, the growth was -13.2% (active) in the test with SK-MEL-2 melanoma; 27.9% in the test on EKVX NSCLC; 5.64% (active) in the test with SN12C renal; -69.1% (active) with UO-31 renal; -1.67% (active) with TK-10 renal; -74% (active) with ACHN renal. Further, the growth with A498 renal was 87.4%; in the test with CCRF-CEM leukemia, -7.93% (active); with MOLT-4 leukemia, 0.326% (active); in the test with SR leukemia it was -11.2% (active); in the test on RPMI-8226 leukemia, -18.6% (active); with OVCAR-8 ovarian, 13.4%. Moreover, the growth in the test with OVCAR-5 ovarian is 98.6%; in the test on OVCAR-4 ovarian, 37.3%; with IGROV1 ovarian, -4.79% (active); with OVCAR-3 ovarian, -54.3% (active); with HS 578T breast, 97.9%.
Regarding `CN1CCN(Cn2nc(-c3cc(F)c(Cl)cc3Cl)n(/N=C/c3ccc(N(C)C)cc3)c2=S)CC1`, the growth in the test on SK-MEL-2 melanoma was 90.2%; with EKVX NSCLC, 87.1%; with SN12C renal, 102%; with UO-31 renal it was 55.5%; in the test with TK-10 renal, 90.2%; in the test with ACHN renal it was 92.7%. For the same molecule, the growth with A498 renal was 78.8%; in the test with CCRF-CEM leukemia, 83.5%; in the test with MOLT-4 leukemia it was 99.1%; with SR leukemia it was 43.8%; with RPMI-8226 leukemia, 80.9%; in the test on OVCAR-8 ovarian, 90.8%. Besides, the growth in the test on OVCAR-5 ovarian is 106%; in the test with OVCAR-4 ovarian, 106%; in the test on SK-OV-3 ovarian, 77.4%; in the test with IGROV1 ovarian it was 57.8%; in the test with HS 578T breast, 63.5%.
